This excerpt belongs to a sample that is enriched for hits.
AMA1 RON2 block – AMA1-RON2 (P. falciparum) interaction inhibition; 0.2% of 360,000 active; Potency, µM (doses to about 58.2 µM), actives largely listed as inhibitors; AID 720542; AlphaScreen AMA1-biotinylated RON2 peptide binding; active means well fitted inhibition curve with a large enough effect; inconclusive means small, poorly fitted or top-dose-only effect; inactive means no such curve, though single readings can be large or run the other way; further: nearly all actives have a fitted effect of over 45% in size
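AMA1 (3D7) with his tag at 25 nM final met compounds first, then biotinylated RON2 peptide at 25 nM; detection used donor plus acceptor beads, 10 µg/mL apiece, read by AlphaScreen after 30 min at room temperature.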
MARV entry inh – inhibitors of Marburg virus binding or cell entry | Marburg virus pseudotyped entry inhibition, cell reporter | Potency, µM (doses to about 37.8 µM), most hits filed as inhibitors | 1.8% of 300,000 active; calls by dose curve; tested in HEK293 cells
LASV entry inh – inhibitors of Lassa virus binding or cell entry | Potency, µM (doses to about 37.9 µM), most hits filed as inhibitors | 1.2% of 300,000 active | Lassa virus pseudotype entry inhibition, cell reporter; calls by dose curve; tested in HEK293 cells; further: nearly all actives have a fitted effect of over 50% in size
Cycloheximide cs – affects cycloheximide protein synthesis inhibition readout, counter-screen; max response, %; cell reporter, cycloheximide protein synthesis inhibition counterscreen; AID 2314; 12% of 300,000 active; in the data active means max response mostly above about 13%, no sharp cut-off; inactive means mostly below about 14%; further: read at 38.3 µM for the half of the compounds with a filed dose
Shiga inhibitor – inhibitors of Shiga toxin in Vero cells; AID 2315; inhibition, % at 38.7 µM; 9.2% of 290,000 active; Vero cells, Shiga toxin protein synthesis inhibition reporter; in the data active means inhibition mostly above about 28%, no sharp cut-off; inactive means mostly below about 43%
Of the large screens only hits and unclear results are named; the others gave an inactive call.

COc1ccccc1CCC(=O)Nc1nccs1	Cycloheximide cs 13.6
O=C(CCCn1c(=O)c2sccc2n(Cc2ccc(F)cc2Cl)c1=O)NCc1ccc2c(c1)OCO2	none (no result: AMA1 RON2 block, Cycloheximide cs, Shiga inhibitor)
CC(C)(C)C(=O)N1CCN(c2nc3ccccc3s2)CC1	Cycloheximide cs 57, Shiga inhibitor 76 (no result: MARV entry inh, LASV entry inh)
COc1cc2oc(=O)cc(-c3ccc(-c4ccc(OC(F)(F)F)cc4)cc3)c2c(OC)c1OC	Shiga inhibitor 70 (no result: MARV entry inh, LASV entry inh)
CCOc1ccccc1NC(=O)/C(C#N)=C/c1c(C)nn(-c2ccccc2)c1Cl	LASV entry inh inconclusive
CC/C(=N\NC(=O)c1ccccc1Cl)c1c(O)n(C2CCCCC2)c(=O)[nH]c1=O	Cycloheximide cs 14 (no result: MARV entry inh, LASV entry inh)
O=C(CC(=O)c1ccccc1)Nc1ccccn1	Cycloheximide cs 43.2, Shiga inhibitor 76.5
Cc1cccc(N2CN(Cc3cccnc3)CNC2=S)c1C	AMA1 RON2 block inconclusive, Cycloheximide cs 15
c1cncc(-c2noc(CC3CCCCC3)n2)c1	Cycloheximide cs 41, Shiga inhibitor 55
CCC(c1nnnn1-c1ccc2c(c1)OCCO2)N1CCN(Cc2c(F)cccc2Cl)CC1 (stereo not given)	none (no result: MARV entry inh, LASV entry inh, Cycloheximide cs, Shiga inhibitor)
COc1ccc(NC(=O)C2CCN(C(=O)c3ccc(OC)cc3)CC2)cc1	none
CCc1cccc(C)c1NC(=O)c1cc(S(=O)(=O)N(C)Cc2ccccc2)ccc1F	none (no result: AMA1 RON2 block, MARV entry inh, Cycloheximide cs, Shiga inhibitor)
CCN(CC)C(=O)C(=O)N/N=C/c1ccc(F)cc1	none
CN(C)S(=O)(=O)N1CCC(Oc2ccc(C(=O)NC3CCOC(C)(C)C3)cc2)CC1 (stereo not given)	none (no result: MARV entry inh, LASV entry inh)
C=CCOc1c(Br)cc(CNn2nnnc2N)cc1OCC	none
Cc1ccc2c(C)c(C(=O)N3CCCCC3CO)oc2c1C (stereo not given)	Cycloheximide cs 21, Shiga inhibitor 67 (no result: MARV entry inh, LASV entry inh)
COc1ccc(C(=O)O/N=C(\N)c2ccc(Cl)cc2)cc1	Cycloheximide cs 37, Shiga inhibitor 88 (no result: MARV entry inh, LASV entry inh)
Cn1c(=O)oc2cc(S(=O)(=O)Nc3ccc4c(c3)OCCO4)ccc21	none
O=C(O)c1ccc(C[n+]2c(-c3ccccc3)csc2Nc2ccccc2)cc1	none
CCCc1cc2c(=O)c(-c3ccc4c(c3)OCCO4)c(C)oc2cc1OS(C)(=O)=O	none
COc1ccc(/C(C)=N/NC(=S)NCCc2ccccc2)cc1	AMA1 RON2 block inconclusive, MARV entry inh inconclusive, LASV entry inh inconclusive
COc1ccccc1/C=C/C(=O)c1c2c(c(C)[nH]c1=O)CCCC2	MARV entry inh 21µM
COc1cccc(C(=O)/C=C/Nc2cc(C)ccc2O)c1	MARV entry inh inconclusive, Cycloheximide cs 51, Shiga inhibitor 88
Clc1ccccc1Cc1noc(CN2CCSCC2)n1	Cycloheximide cs 12
CC1CCN(C(=O)C(C)NCc2ccc(F)cc2)CC1 (stereo not given)	none
CCN(CC)CC1C(=O)N(c2ccc(OC)cc2)C1c1ccccc1 (stereo not given)	MARV entry inh 8.9µM, LASV entry inh inconclusive
COc1cc(C=C(c2nc3ccccc3s2)c2nc3ccccc3s2)ccc1O	MARV entry inh inconclusive, Cycloheximide cs 22.6
CCCOC1CCCN(C(=O)c2cc(COc3c(F)cccc3F)on2)C1 (stereo not given)	Cycloheximide cs 47, Shiga inhibitor 93
O=C(N/N=C/c1ccc(Cl)cc1Cl)c1cccc(F)c1	MARV entry inh inconclusive, Cycloheximide cs 33, Shiga inhibitor 137
Cc1ccc(C(C)(O)CS(=O)(=O)Cc2ccccc2Cl)cc1 (stereo not given)	none (no result: MARV entry inh, LASV entry inh)
CCCCN(CC)CCNC(=O)c1c(C)oc2ncnc(N3CCOCC3)c12	none (no result: AMA1 RON2 block, MARV entry inh, Cycloheximide cs, Shiga inhibitor)
COc1ccc(N/C=C2/CCCCC2=O)cc1	LASV entry inh inconclusive, Cycloheximide cs 78, Shiga inhibitor 129
CCCCC(=O)N/N=C/c1ccc(N2CCOCC2)c([N+](=O)[O-])c1	MARV entry inh inconclusive
C(=N\N1CCN(Cc2ccccc2)CC1)/c1ccc(-c2ccccc2)cc1	none (no result: MARV entry inh, LASV entry inh)
COc1ccc(/C=C2\CCCC3C2=NN(C(=O)CSc2ncn[nH]2)C3c2ccc(OC)cc2)cc1 (stereo not given)	MARV entry inh inconclusive, LASV entry inh inconclusive
CN(C)C(CNC(=O)c1ccc(C2SCCS2)cc1)c1ccccc1 (stereo not given)	Cycloheximide cs 35.3, Shiga inhibitor 54.5
O=C(Nc1nccs1)c1cccc(NC(=O)C(F)(F)F)c1	Cycloheximide cs 18, Shiga inhibitor 73 (no result: MARV entry inh, LASV entry inh)
COc1cc(OC)cc(C(=O)NC(=S)N(Cc2ccccc2)C(C)C)c1	MARV entry inh inconclusive, LASV entry inh inconclusive
Cc1ccccc1Cn1ccc(-c2ccc3c(c2)OCO3)n1	LASV entry inh inconclusive, Cycloheximide cs 60, Shiga inhibitor 74
COc1cc(/C=N/n2c(-c3ccc4c(c3)NC(=O)CO4)csc2=Nc2cccc(C)c2)ccc1O	MARV entry inh inconclusive, LASV entry inh 23µM, Cycloheximide cs 33, Shiga inhibitor 38
Cc1cc2nc(-c3ccc(SCc4ccc(C#N)cc4)nc3)[nH]c2cc1C	LASV entry inh inconclusive
CC(=O)Nc1ccc(NC(=O)C(C)Sc2n[nH]c(-c3cccs3)n2)cc1 (stereo not given)	none (no result: MARV entry inh, LASV entry inh, Cycloheximide cs, Shiga inhibitor)
COC(=O)C1=C(C)OC(N)=C(C#N)[C@H]1c1ccc(OC)c(OC)c1OC	none (no result: AMA1 RON2 block, LASV entry inh, Cycloheximide cs, Shiga inhibitor)
Cc1cccc(NC(=O)c2ccc(COc3ccccc3)o2)n1	Cycloheximide cs 16.3, Shiga inhibitor 39.7
O=C(Nc1ccncc1)Nc1ccc(F)c(Cl)c1	none (no result: MARV entry inh, LASV entry inh)
Cc1cc(NC(=O)CSc2nc3ccccc3cc2C#N)no1	Shiga inhibitor 39
CC(=O)c1cccc(NC(=O)C2Cc3c(-c4cccc(F)c4)ccnc3O2)c1 (stereo not given)	none (no result: MARV entry inh, LASV entry inh, Cycloheximide cs, Shiga inhibitor)
CC(C)CC(OC(=O)c1ccco1)C(=O)NC1CCCCC1 (stereo not given)	LASV entry inh inconclusive, Cycloheximide cs 17
COc1ccc(NC(=O)c2ccco2)cc1NC(=O)c1ccc(OC(C)C)cc1	none (no result: AMA1 RON2 block, Cycloheximide cs, Shiga inhibitor)
COc1cccc(C(=O)Nc2ccc3c(c2)C(=O)N(CC2CCCO2)C3=O)c1 (stereo not given)	MARV entry inh inconclusive, Cycloheximide cs 44, Shiga inhibitor 55
O=C(Nc1ccc(-n2cnnn2)cc1)C(c1ccccc1)c1ccccc1	none
COc1cc(C(=O)Nc2cccc(-c3nnc(-c4ccco4)o3)c2)ccc1OC(C)=O	MARV entry inh inconclusive, LASV entry inh inconclusive, Cycloheximide cs 31, Shiga inhibitor 66
O=C(NC1CCCC1)C(c1ccccc1)n1c(-c2ccc3c(c2)CCO3)nc2ccccc21 (stereo not given)	none (no result: MARV entry inh, LASV entry inh, Cycloheximide cs, Shiga inhibitor)
O=c1oc2ccc3ccccc3c2cc1-c1nnc(Nc2cccc(C(F)(F)F)c2)s1	none (no result: AMA1 RON2 block, MARV entry inh, Cycloheximide cs, Shiga inhibitor)
Cc1ccc(C)c(NC(=O)Cn2cnc3nc4c(cc3c2=O)CCCC4)c1	none (no result: AMA1 RON2 block, MARV entry inh, Cycloheximide cs, Shiga inhibitor)
Oc1ccccc1-c1nc(/C=C/c2ccccc2)nn1-c1ccccc1	MARV entry inh inconclusive, Cycloheximide cs 23
Cc1cccc(N=N/C(=C\O)C(=O)c2cccs2)c1	AMA1 RON2 block inconclusive, MARV entry inh inconclusive, LASV entry inh inconclusive, Cycloheximide cs 35, Shiga inhibitor 93
